Screens (PubChem BioAssay)
JMJD2C inh – blocks human GASC-1 demethylase activity; Q9H3R0; GST-JMJD2C(1-420) H3K9me3 demethylation, DELFIA europium; inhibition, % at 2.35 µM; 330,000 tested, 0.069% active;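 active means more than half of a compound's replicate wells show inhibition beyond 50%, single wells judged on their own value; inconclusive means some, but no more than half, of replicates pass 50% inhibition; inactive means no replicate passes 50% inhibition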;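 further: signal counts dimethyl H3K9 product captured on neutravidin plate; 0% = median of DMSO wells and 100% = 0.3 times that DMSO median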
MEX-5 binding – C. elegans MEX-5 TCR-2 RNA binding activity | Q9XUB2 | MEX-5/FITC-TCR2 RNA binding, fluorescence polarization; stronger effect = lower value | activity score (negative = inhibition of binding), % at 10 µM | 300,000 tested, 0.38% active;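 active means inhibition past about -25% in most replicates, and total fluorescence under double the plate's negative control median, limit read from the data; inconclusive means replicates evenly split on the limit, or fluorescence at least double controls; inactive means too little inhibition in most replicates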;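 further: 0% = DMSO and -100% = 5 µM competing unlabeled TCR2 RNA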
VLA-4 inh – inhibition in a human VLA-4 binding assay | P13612 | VLA-4 expressing cells, ligand binding flow cytometry | inhibition, % (about 7 µM as worked out from the volumes in the protocol) | 330,000 tested, 0.2% active; in the data active means inhibition above about 50%
V-ATPase pH – alters yeast V-ATPase proton transport | S. cerevisiae, pHLuorin cytosolic pH fluorescence | response, % at 10 µM | 350,000 tested, 0.37% active; in the data active means response mostly above about 7.3%, no sharp cut-off; inactive means mostly below about 5.4%; further: actives read high
Granule exo inh – lytic granule exocytosis inhibition | TALL-104 LAMP-1 surface exposure, flow cytometry; cells stimulated with thapsigargin and PMA | inhibition, % at 10 µM | 360,000 tested, 0.66% active | AID 651702;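 active means inhibition above about 55%, limit read from the data; inconclusive means no clear call, values can overlap the other calls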
HTR2A ag – activates the mouse 5-HT2A serotonin receptor | P35363 | 360,000 tested, 0.66% active | CHO-K1 mHTR2A beta-arrestin complementation, luminescence; percent of 30 µM serotonin response | activation, % at 7.6 µM;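 active means activation above a run cutoff, the mean activation of all tested compounds plus 3 SD, cut at about 14% in these data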;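 further: 0% = plate median of compound wells and 100% = 30 µM serotonin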
Target sequence (P35363 whole entry, looked up): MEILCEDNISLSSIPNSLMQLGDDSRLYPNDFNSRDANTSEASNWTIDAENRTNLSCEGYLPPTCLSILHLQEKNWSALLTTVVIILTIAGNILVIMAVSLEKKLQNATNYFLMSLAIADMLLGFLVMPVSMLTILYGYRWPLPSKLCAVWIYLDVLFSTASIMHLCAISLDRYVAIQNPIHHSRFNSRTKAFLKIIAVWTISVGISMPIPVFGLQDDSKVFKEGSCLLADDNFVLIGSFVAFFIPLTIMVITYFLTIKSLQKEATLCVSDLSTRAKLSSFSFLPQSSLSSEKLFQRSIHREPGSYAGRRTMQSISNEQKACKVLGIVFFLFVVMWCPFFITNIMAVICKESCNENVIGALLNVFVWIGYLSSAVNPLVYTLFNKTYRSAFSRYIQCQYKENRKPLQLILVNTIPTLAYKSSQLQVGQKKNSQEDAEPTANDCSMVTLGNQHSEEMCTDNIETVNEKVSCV
MOR ag counter – counter-screen for mouse HTR2A agonists: human mu opioid receptor agonists | shares compounds with HTR2A ag | U2OS OPRM1 beta-arrestin PathHunter, luminescence; DMSO 0%, DAMGO 9.3 µM 100% | activation, % at 9.3 µM | 2,300 tested, 5.3% active | AID 624380;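 active means mean activation above the mean of DMSO-only wells plus 3 SD, cut at about 0.5% in these data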
HTR2A ag conf – mouse HTR2A agonism confirmed. shares compounds with HTR2A ag. CHO-K1 PathHunter beta-arrestin recruitment, luminescence; DMSO 0%, 30 µM serotonin 100%. activation, % at 7.6 µM. 2,300 tested, 19% active;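 active means mean activation across triplicates above the hit threshold derived in the original primary screen, cut at about 15% in these data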
An asterisk follows results filed as active; i = inactive; ? = inconclusive; nt = not tested or not shown. In the library only some 2.2% were active in any assay of this set; here they are far more common.

SMILES	JMJD2C inh	MEX-5 binding	VLA-4 inh	V-ATPase pH	Granule exo inh	HTR2A ag	MOR ag counter	HTR2A ag conf
CCOC(=O)C1=CCN(Cc2ccccc2)CC1	-4.5	3.5	11.1	4.8	13.7	18.6*	-0.3	80.1*
COc1ccccc1/C=C/C(=O)NCC(=O)n1nc(C)cc1C	24.9	-2.3	11.3	-1.7	-4.9	18.7*	-0.6	-0.9
COc1ccc(OC)c2sc(N(CCN(C)C)C(=O)/C=C/c3cccs3)nc12	1.8	-3.6	8.4	-3.7	13.2	1.0	nt	nt
COc1ccc(C)c2sc(N(CCN(C)C)C(=O)/C=C/c3cccs3)nc12	-6.1	0.3	19.0	2.2	41.2	24.2*	1.0*	12.3
COc1ccccc1OCCn1ccnc1	5.0	2.9	14.7	-0.3	-7.2	15.7*	-0.7	-6.0
CC(C)OC(=O)NC(Nc1ccccc1C(=O)O)(C(F)(F)F)C(F)(F)F	3.5	0.4	1.6	0.2	2.2	21.9*	0.0	1.1
Cc1ccc(C)c(NC(=S)N(Cc2cccc(Br)c2)CC2CCC(C(=O)O)CC2)c1 (stereo not given)	5.3	-0.1	3.8	1.1	-0.3	2.5	nt	nt
CC(=O)N1c2ccc(S(=O)(=O)N(C)CC(=O)Nc3ccccc3C)cc2CC1C (stereo not given)	-1.5	2.7	13.7	-3.2	-0.7	4.0	nt	nt
O=C1CC[C@@H](C(=O)N2CSC[C@H]2C(=O)O)N1	-39.5	-2.2	7.0	-1.6	-0.9	46.5*	-0.7	-4.3
N=c1sccn1CC(=O)Nc1cccc2ccccc12	1.2	2.0	-0.1	nt	1.8	19.6*	-0.5	7.2
COc1ccccc1-c1nc2c(c(SCC(=O)N3CCCCC3)n1)Cc1c(CO)cnc(C)c1O2	-1.4	-1.2	2.4	0.8	2.4	14.7*	-0.5	-3.4
O=C(O)c1cc2c(N3CCC(Cc4ccccc4)CC3)ncnc2s1	5.0	-1.7	2.9	1.2	3.7	0.6	nt	nt
Nc1cccc(C(=O)OCC(=O)Nc2cccc3c2C(=O)c2ccccc2C3=O)c1	-9.3	-0.4	2.6	6.8	-0.4	3.8	nt	nt
CSc1ccccc1C(=O)N1CCC(CCC(=O)NC2CC2)CC1	1.9	-1.0	19.4	2.1	-2.4	14.8*	-0.8	-4.2
CCN(CC)C(=S)SCC(=O)c1ccccc1	-5.0	0.4	-14.5	-4.7	-1.7	-4.7	nt	nt
CC1CCCCN1CC(O)COc1ccc(OCC(O)CN2CCCCC2C)cc1 (stereo not given)	2.7	0.2	10.9	-1.8	-2.1	-5.6	nt	nt
O=C(O)C1CCCCC1C(=O)Nc1nc(-c2cccs2)cs1 (stereo not given)	-11.2	-0.7	8.0	-7.5	-1.7	-0.6	nt	nt
COc1ccc(Cl)cc1NC(=O)CN(C)C(=O)C12CC3CC(CC(Cl)(C3)C1)C2	-6.3	-0.3	10.7	0.3	0.1	11.5	nt	nt
CCCCC(c1nnnn1CC1CCCO1)N1CCN(c2nc3ccccc3s2)CC1 (stereo not given)	nt	-0.4	nt	0.1	4.4	16.0*	-0.7	9.1
CCOC(=O)N1CC=C2C(C#N)=C(N)C(C#N)(C#N)[C@H](c3ccc(OCC)c(OCC)c3)[C@H]2C1	1.3	-8.6	3.7	2.2	4.2	-2.7	nt	nt
O=C(COC(=O)c1ccccc1NCCO)Nc1ccc(S(=O)(=O)NC2=NCCCCC2)cc1	nt	nt	nt	0.8	-0.6	21.7*	-0.5	-1.3
CC(C)(C)OC(=O)NCCCCCNC(=O)c1nc[nH]c1C(=O)NCCCCCNC(=O)OC(C)(C)C	nt	nt	4.8	-3.7	1.3	-1.8	nt	nt
Cc1cc(C)n(/C(=C\N(C)C)C(=O)c2ccc(Cl)cc2)n1	8.6	0.8	14.5	4.1	-7.8	3.4	nt	nt
